Assay results published in PubChem BioAssay AID1159580 (chemical genetic matrix, 2015).
Screen size: about 5,500 compounds; about 2,000 (36%) were called active. About 18% were inconclusive and are not listed. Cut-off read from the data, not from the text of the source: active = normalized growth mostly below about 0.91 (no sharp cut-off); inconclusive = no clear call, values can overlap the other calls; inactive = mostly above about 0.92. The list shows a part of the results.

Assay: chemical genetic growth profiling, strain panel (AID 1159580);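 note: tested at 20 µM; growth read once vehicle control cultures reached saturation at 30 °C; 1 = growth at the plate median or of vehicle wells; lower values mean less growth of the strain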
Details: growth OD

Measured: normalized growth

CC(=O)O[C@H]1CC[C@]2(C)C3CC[C@@]4(C)C(CC5O[C@@]6(CCC(C)CO6)[C@@H](C)C54)C3CC[C@@H]2C1 (stereo partly specified)
inactive: S. cerevisiae deletion strains, locus YJR066W, strain TOR1, hits give low values 0.946 | S. cerevisiae deletion strains, locus YJR075W, strain HOC1, hits give low values 0.982 | S. cerevisiae deletion strains, locus YKL009W, strain mrt4, hits give low values 1.04 | S. cerevisiae deletion strains, locus YKL068W, hits give low values 1 | S. cerevisiae deletion strains, locus YKL160W, strain elf1, hits give low values 1.01 | S. cerevisiae deletion strains, locus YKL190W, strain CNB1, hits give low values 1 | S. cerevisiae deletion strains, locus YKR001C, strain vps1, hits give low values 0.998 | S. cerevisiae deletion strains, locus YKR026C, strain gcn3, hits give low values 1.02 | S. cerevisiae deletion strains, locus YKR091W, strain srl3, hits give low values 1.02 | S. cerevisiae deletion strains, locus YLL001W, strain dnm1, hits give low values 1.01 | S. cerevisiae deletion strains, locus YLL026W, hits give low values 1.02 | S. cerevisiae deletion strains, locus YLL041C, strain sdh2, hits give low values 1.02 | S. cerevisiae deletion strains, locus YLR027C, strain aat2, hits give low values 1 | S. cerevisiae deletion strains, locus YLR039C, strain RIC1, hits give low values 0.992 | S. cerevisiae deletion strains, locus YLR058C, strain SHM2, hits give low values 0.993 | S. cerevisiae deletion strains, locus YLR102C, strain apc9, hits give low values 0.991 | S. cerevisiae deletion strains, locus YLR113W, strain HOG1, hits give low values 0.963 | S. cerevisiae deletion strains, locus YLR221C, strain rsa3, hits give low values 1.03 | S. cerevisiae deletion strains, locus YLR258W, strain gsy2, hits give low values 1.01 | S. cerevisiae deletion strains, locus YLR262C, strain YPT6 (second series), hits give low values 1.01 | S. cerevisiae deletion strains, locus YLR268W, strain sec22, hits give low values 0.998 | S. cerevisiae deletion strains, locus YLR320W, strain mms22, hits give low values 1.03 | S. cerevisiae deletion strains, locus YLR330W, strain CHS5, hits give low values 0.984 | S. cerevisiae deletion strains, locus YLR342W, strain FKS1 (second series), hits give low values 1.01 | S. cerevisiae deletion strains, locus YLR342W, strain FKS1, hits give low values 1.03 | S. cerevisiae deletion strains, locus YLR357W, strain rsc2, hits give low values 1.01 | S. cerevisiae deletion strains, locus YLR370C, strain arc18, hits give low values 1.02 | S. cerevisiae deletion strains, locus YLR371W, strain rom2, hits give low values 0.99 | S. cerevisiae deletion strains, locus YLR384C, strain iki3, hits give low values 0.99 | S. cerevisiae deletion strains, locus YLR418C, strain cdc73, hits give low values 0.947 | S. cerevisiae deletion strains, locus YML016C, strain PPZ1, hits give low values 0.992 | S. cerevisiae deletion strains, locus YML032C, strain rad52, hits give low values 0.977 | S. cerevisiae deletion strains, locus YML120C, strain ndi1, hits give low values 1.03 | S. cerevisiae deletion strains, locus YML124C, strain tub3, hits give low values 0.979 | S. cerevisiae deletion strains, locus YMR058W, strain fet3, hits give low values 1.01 | S. cerevisiae deletion strains, locus YMR078C, strain ctf18, hits give low values 1 | S. cerevisiae deletion strains, locus YMR125W, strain sto1, hits give low values 1.03 | S. cerevisiae deletion strains, locus YMR129W, hits give low values 1 | S. cerevisiae deletion strains, locus YMR205C, strain PFK2, hits give low values 0.999 | S. cerevisiae deletion strains, locus YMR223W, strain ubp8, hits give low values 0.984 | S. cerevisiae deletion strains, locus YMR231W, strain pep5, hits give low values 1.01 | S. cerevisiae deletion strains, locus YMR263W, strain SAP30, hits give low values 0.996 | S. cerevisiae deletion strains, locus YMR307W, strain GAS1, hits give low values 1.12 | S. cerevisiae deletion strains, locus YNL067W, strain RPL9B, hits give low values 0.98 | S. cerevisiae deletion strains, locus YNL071W, strain lat1, hits give low values 1 | S. cerevisiae deletion strains, locus YNL128W, strain TEP1, hits give low values 0.998 | S. cerevisiae deletion strains, locus YNL153C, strain GIM3, hits give low values 0.984 | S. cerevisiae deletion strains, locus YNL183C, strain NPR1, hits give low values 0.964 | S. cerevisiae deletion strains, locus YNL209W, strain ssb2, hits give low values 1 | S. cerevisiae deletion strains, locus YNL233W, strain BNI4, hits give low values 1.02 | S. cerevisiae deletion strains, locus YNL248C, strain rpa49, hits give low values 1.02 | S. cerevisiae deletion strains, locus YNL250W, strain rad50, hits give low values 0.975 | S. cerevisiae deletion strains, locus YNL271C, strain bni1, hits give low values 0.989 | S. cerevisiae deletion strains, locus YNL298W, strain CLA4, hits give low values 1 | S. cerevisiae deletion strains, locus YNL307C, strain MCK1, hits give low values 0.996 | S. cerevisiae deletion strains, locus YNL322C, strain KRE1 (second series), hits give low values 1.03 | S. cerevisiae deletion strains, locus YNR049C, strain mso1, hits give low values 0.995 | S. cerevisiae deletion strains, locus YNR052C, strain pop2, hits give low values 0.983 | S. cerevisiae deletion strains, locus YOL012C, strain htz1 0.761 | S. cerevisiae deletion strains, locus YOL147C, strain pex11, hits give low values 0.986 | S. cerevisiae deletion strains, locus YOR001W, strain rrp6, hits give low values 1.01 | S. cerevisiae deletion strains, locus YOR061W, strain CKA2, hits give low values 0.999 | S. cerevisiae deletion strains, locus YOR069W, strain VPS5, hits give low values 0.983 | S. cerevisiae deletion strains, locus YOR070C, strain gyp1, hits give low values 1.02 | S. cerevisiae deletion strains, locus YOR080W, strain dia2, hits give low values 1.01 | S. cerevisiae deletion strains, locus YOR083W, strain WHI5, hits give low values 1.04 | S. cerevisiae deletion strains, locus YOR106W, strain vam3, hits give low values 1.02 | S. cerevisiae deletion strains, locus YOR136W, strain idh2, hits give low values 0.993 | S. cerevisiae deletion strains, locus YOR144C, strain elg1, hits give low values 0.994 | S. cerevisiae deletion strains, locus YOR184W, strain ser1, hits give low values 1.03 | S. cerevisiae deletion strains, locus YOR231W, strain MKK1, hits give low values 0.988 | S. cerevisiae deletion strains, locus YOR265W, strain rbl2, hits give low values 1.02 | S. cerevisiae deletion strains, locus YOR270C, strain vph1, hits give low values 1 | S. cerevisiae deletion strains, locus YOR290C, strain snf2, hits give low values 1.03 | S. cerevisiae deletion strains, locus YOR316C, strain cot1, hits give low values 0.989 | S. cerevisiae deletion strains, locus YPL051W, strain arl3, hits give low values 1.02 | S. cerevisiae deletion strains, locus YPL078C, strain atp4, hits give low values 1.04 | S. cerevisiae deletion strains, locus YPL106C, strain sse1, hits give low values 0.978 | S. cerevisiae deletion strains, locus YPL240C, strain hsp82, hits give low values 1 | S. cerevisiae deletion strains, locus YPL256C, strain CLN2, hits give low values 0.957 | S. cerevisiae deletion strains, locus YPR119W, strain clb2, hits give low values 0.984 | S. cerevisiae deletion strains, locus YPR141C, strain kar3, hits give low values 0.98 | S. cerevisiae deletion strains, locus YPR163C, strain tif3, hits give low values 0.986 | S. cerevisiae deletion strains, locus YPR167C, strain met16, hits give low values 1 | S. cerevisiae deletion strains, strain wtn01, hits give low values 1.01 | S. cerevisiae strains, strain wild type, hits give low values 1.01
